Holding throughout (conditions): mRNA level, 48 h; actives raise or lower the signal
Read-out in assay [1]: Early growth response protein 1 (EGR1) transcription factor, EGR1 (gene 1958)
Briefly: LTEA_HepaRG_EGR1: Life Technologies and Expression Analysis (LTEA) Assay for Early growth response protein 1 (EGR1) transcription factor using HepaRG (AID 2283490). The gist of the method: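 EGR1 transcript levels quantified by qRT-PCR (Fluidigm arrays) against three housekeeping genes after 48 h chemical exposure of HepaRG cells. Eight-point half-log series topping at 100 uM, 0.5% DMSO vehicle, analyzed for gain or loss.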

Read-out in assay [2]: Ezrin (EZR), EZR (gene 7430)
Briefly: LTEA_HepaRG_EZR: Life Technologies and Expression Analysis (LTEA) Assay for Ezrin (EZR) using HepaRG (AID 2283491). The gist of the method:
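EZR transcript levels came from Fluidigm qRT-PCR and were normalized to three housekeeping genes after 48 h chemical exposure of HepaRG cells. Dosing used an 8-point half-log series with a 100 uM top concentration in 0.5% DMSO, tested in duplicate; both directions were fitted versus vehicle.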

Read-out in assay [3]: Cytochrome P450 3A7 (Homo sapiens) (UniProt P24462)
Briefly: LTEA_HepaRG_CYP3A7: Life Technologies and Expression Analysis (LTEA) Assay for CYP3A7 using HepaRG (AID 2283492). The gist of the method:
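CYP3A7 transcript levels were read by TaqMan qRT-PCR on Fluidigm arrays after 48 h chemical exposure of human HepaRG cells, with housekeeping-gene normalisation. Eight half-log concentrations up to 100 uM in 0.5% DMSO were tested in duplicate.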

Read-out in the next assay: CYP3A5 (gene 1577)
Briefly: LTEA_HepaRG_CYP3A5: Life Technologies and Expression Analysis (LTEA) Assay for CYP3A5 using HepaRG (AID 2283493). The method, boiled down:
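qRT-PCR read-out: CYP3A5 transcript in HepaRG lysates, housekeeping-normalized (ACTB/GAPDH/POLR2A), fitted bidirectionally against 0.5% DMSO baseline. Exposure 48 h, eight half-log concentrations up to 100 uM, duplicates.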

Read-out in assay [4]: Fatty Acid-Binding Protein 1 (FABP1), FABP1 (gene 2168)
Briefly: LTEA_HepaRG_FABP1: Life Technologies and Expression Analysis (LTEA) Assay for Fatty Acid-Binding Protein 1 (FABP1) using HepaRG (AID 2283494). The gist of the method:
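FABP1 expression by TaqMan qRT-PCR, normalised to three housekeeping genes, in HepaRG cells after 48 h chemical treatment. Eight-point half-log series topping at 100 uM in 0.5% DMSO, duplicates; gain or loss fitted relative to vehicle.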

Read-out in assay [5]: Cytochrome P450 4A22 (Homo sapiens) (UniProt Q5TCH4)
Briefly: LTEA_HepaRG_CYP4A22: Life Technologies and Expression Analysis (LTEA) Assay for Cytochrome P450 4A22 (CYP4A22) using HepaRG (AID 2283495). The gist of the method:
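HepaRG, 48 h post-plating -> serum-free induction medium; dosed 48 h, duplicate, 8 conc. (100 uM top, half-log), 0.5% DMSO. Readout: CYP4A22 mRNA by qRT-PCR, ACTB/GAPDH/POLR2A normalization; gain/loss fit relative to DMSO.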

Read-out in assay [6]: Glutathione S-Transferase (GSTA2), GSTA2 (gene 2939)
Briefly: LTEA_HepaRG_GSTA2: Life Technologies and Expression Analysis (LTEA) Assay for Glutathione S-Transferase (GSTA2) using HepaRG (AID 2283497). The method, boiled down: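 GSTA2 transcript levels came from Fluidigm TaqMan qRT-PCR normalized to three housekeeping genes, fitted in both directions against DMSO. HepaRG cultures received chemicals for 48 h in serum-free induction medium (0.5% DMSO), 8 half-log concentrations up to 100 uM, duplicate.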

Read-out in assay [7]: Glutamate-cysteine ligase catalytic (GCLC), GCLC (gene 2729)
Briefly: LTEA_HepaRG_GCLC: Life Technologies and Expression Analysis (LTEA) Assay for Glutamate-cysteine ligase catalytic (GCLC) using HepaRG (AID 2283498). The gist of the method: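 Expression by TaqMan qRT-PCR, normalized to three housekeeping genes (ACTB, GAPDH, POLR2A), with up- or down-regulation fitted against DMSO. HepaRG cells dosed in duplicate for 48 h with 8 half-log concentrations up to 100 uM, vehicle 0.5% DMSO.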

Read-out in assay [8]: growth arrest and DNA damage 45 (GADD45G), GADD45G (gene 10912)
Briefly: LTEA_HepaRG_GADD45G: Life Technologies and Expression Analysis (LTEA) Assay for growth arrest and DNA damage 45 (GADD45G) using HepaRG (AID 2283499). The method, boiled down:
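HepaRG, 48 h exposure, top 100 uM, half-log 8-point series, 0.5% DMSO vehicle, duplicates. Readout: GADD45G transcript by qRT-PCR (Fluidigm array), housekeeping-normalised (ACTB/GAPDH/POLR2A). Bidirectional curve fit vs DMSO baseline.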

Read-out in assay [9]: Glutamate-cysteine ligase regulatory (GCLM), GCLM (gene 2730)
Briefly: LTEA_HepaRG_GCLM: Life Technologies and Expression Analysis (LTEA) Assay for Glutamate-cysteine ligase regulatory (GCLM) using HepaRG (AID 2283500). The method, boiled down: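 HepaRG, 48 h dosing, 100 uM top, half-log x8, 0.5% DMSO vehicle. Readout: GCLM mRNA by TaqMan qRT-PCR, housekeeping-normalized (ACTB/GAPDH/POLR2A). Curves fit bidirectionally vs DMSO baseline.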

Read-out in assay [10]: Heat shock 70 kDa protein 1 (HSPA1A), gene 3303
Briefly: LTEA_HepaRG_HSPA1A: Life Technologies and Expression Analysis (LTEA) Assay for Heat shock 70 kDa protein 1 (HSPA1A) using HepaRG (AID 2283502). The method, boiled down: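 HepaRG, 48 h exposure, 8-pt half-log CRC from 100 uM in 0.5% DMSO, duplicates. Readout: TaqMan qRT-PCR of HSPA1A mRNA, housekeeping-normalized (ACTB/GAPDH/POLR2A). Bidirectional fit vs 0.5% DMSO baseline.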

Read-out in assay [11]: Hypoxia-inducible factor 1-alpha (Homo sapiens) (UniProt Q16665)
Briefly: LTEA_HepaRG_HIF1A: Life Technologies and Expression Analysis (LTEA) Assay for Hypoxia-inducible factor 1 (HIF1A) Trancription factor using HepaRG (AID 2283503). The gist of the method:
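Gain- or loss-of-signal HIF1A mRNA changes are fitted against a DMSO baseline. HepaRG cultures receive eight concentrations, highest 100 uM, for 48 h in serum-free induction medium with 0.5% DMSO.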

Read-out in assay [12]: 3-Hydroxy-3-Methylglutaryl-CoA Synthase 2 (HMGCS2), HMGCS2 (gene 3158)
Briefly: LTEA_HepaRG_HMGCS2: Life Technologies and Expression Analysis (LTEA) Assay for 3-Hydroxy-3-Methylglutaryl-CoA Synthase 2 (HMGCS2) using HepaRG (AID 2283504). The gist of the method: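 qRT-PCR read-out of HMGCS2 transcript, normalised to three housekeeping genes, in HepaRG cells after 48 h chemical exposure. Eight-point curves from 100 uM, half-log dilutions, 0.5% DMSO vehicle; gain or loss fitted relative to DMSO baseline.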

Read-out in assay [13]: Insulin Like Growth Factor 1 (IGF1), IGF1 (gene 3479)
Briefly: LTEA_HepaRG_IGF1: Life Technologies and Expression Analysis (LTEA) Assay for Insulin Like Growth Factor 1 (IGF1) using HepaRG (AID 2283506). The method, boiled down:
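qRT-PCR readout of IGF1 mRNA, normalized to three housekeeping genes, after 48 h chemical exposure of HepaRG cells. Concentrations: 8-point half-log series, top 100 uM, 0.5% DMSO vehicle. Gain or loss fitted against DMSO baseline.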

Read-out in assay [14]: Intercellular Adhesion Molecule 1 (ICAM1), ICAM1 (gene 3383)
Briefly: LTEA_HepaRG_ICAM1: Life Technologies and Expression Analysis (LTEA) Assay for Intercellular Adhesion Molecule 1 (ICAM1) using HepaRG (AID 2283507). The gist of the method:
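HepaRG, 48 h exposure, 8-pt half-log series from 100 uM, 0.5% DMSO vehicle, duplicates. Readout: TaqMan qRT-PCR mRNA, housekeeping-normalized (ACTB/GAPDH/POLR2A). Bidirectional curve fit vs DMSO baseline.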

Read-out in assay [15]: Insulin-like growth factor-binding protein 1 (IGFBP1), IGFBP1 (gene 3484)
Briefly: LTEA_HepaRG_IGFBP1: Life Technologies and Expression Analysis (LTEA) Assay for Insulin-like growth factor-binding protein 1 (IGFBP1) using HepaRG (AID 2283508). The method, boiled down: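 qRT-PCR mRNA read-out (TaqMan, Fluidigm array), normalised to three housekeeping genes; HepaRG cells, 48 h exposure, 8-pt half-log series from 100 uM, 0.5% DMSO vehicle; bidirectional curve fit vs DMSO baseline.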

Read-out in assay [16]: Interleukin 6 (IL6), IL6 (gene 3569)
Briefly: LTEA_HepaRG_IL6: Life Technologies and Expression Analysis (LTEA) Assay for Interleukin 6 (IL6) using HepaRG (AID 2283509). The gist of the method: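 Transcript levels, normalized to three housekeeping genes, were quantified by qRT-PCR after 48 h chemical treatment of HepaRG cells. Eight-point half-log series from 100 uM in 0.5% DMSO, duplicates. Fitted both directions against DMSO baseline.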

Read-out in assay [17]: Cytochrome P450 7A1 (Homo sapiens) (UniProt P22680)
Briefly: LTEA_HepaRG_CYP7A1: Life Technologies and Expression Analysis (LTEA) Assay for Cytochrome P450 7A1 (CYP7A1) using HepaRG (AID 2283496). The gist of the method: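 Using 0.5% DMSO as vehicle and baseline, chemicals were tested in duplicate over an 8-point range from 100 uM on HepaRG cells for 48 h; qRT-PCR signals were normalised to ACTB, GAPDH and POLR2A.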

Read-out in assay [18]: Glutathione S-transferase M3 (GSTM3), GSTM3 (gene 2947)
Briefly: LTEA_HepaRG_GSTM3: Life Technologies and Expression Analysis (LTEA) Assay for Glutathione S-transferase M3 (GSTM3) using HepaRG (AID 2283501). The gist of the method: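 qRT-PCR read-out of GSTM3 transcript, normalized to three housekeeping genes, from human HepaRG cells after 48 h chemical exposure. Eight-point half-log series, top 100 uM, 0.5% DMSO vehicle; gain or loss fitted relative to DMSO baseline.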

Read-out in the next assay: HGF (gene 3082)
Briefly: LTEA_HepaRG_HGF: Life Technologies and Expression Analysis (LTEA) Assay for Hepatocyte Growth Facto (HGF) using HepaRG (AID 2283505). The gist of the method:
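HepaRG, 48 h dosing, 8-pt half-log series from 100 uM in 0.5% DMSO, duplicates. Readout: TaqMan qRT-PCR of HGF mRNA, housekeeping-normalized; bidirectional curve fit vs DMSO baseline.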

Active and inactive are the calls of the source. The calls were made as follows: active = hit-call score of the fitted dose curve at least 0.9, where 1 is the maximum; inactive = score below 0.9.

Sequence of Hypoxia-inducible factor 1-alpha (Homo sapiens) (Q16665 whole entry, looked up): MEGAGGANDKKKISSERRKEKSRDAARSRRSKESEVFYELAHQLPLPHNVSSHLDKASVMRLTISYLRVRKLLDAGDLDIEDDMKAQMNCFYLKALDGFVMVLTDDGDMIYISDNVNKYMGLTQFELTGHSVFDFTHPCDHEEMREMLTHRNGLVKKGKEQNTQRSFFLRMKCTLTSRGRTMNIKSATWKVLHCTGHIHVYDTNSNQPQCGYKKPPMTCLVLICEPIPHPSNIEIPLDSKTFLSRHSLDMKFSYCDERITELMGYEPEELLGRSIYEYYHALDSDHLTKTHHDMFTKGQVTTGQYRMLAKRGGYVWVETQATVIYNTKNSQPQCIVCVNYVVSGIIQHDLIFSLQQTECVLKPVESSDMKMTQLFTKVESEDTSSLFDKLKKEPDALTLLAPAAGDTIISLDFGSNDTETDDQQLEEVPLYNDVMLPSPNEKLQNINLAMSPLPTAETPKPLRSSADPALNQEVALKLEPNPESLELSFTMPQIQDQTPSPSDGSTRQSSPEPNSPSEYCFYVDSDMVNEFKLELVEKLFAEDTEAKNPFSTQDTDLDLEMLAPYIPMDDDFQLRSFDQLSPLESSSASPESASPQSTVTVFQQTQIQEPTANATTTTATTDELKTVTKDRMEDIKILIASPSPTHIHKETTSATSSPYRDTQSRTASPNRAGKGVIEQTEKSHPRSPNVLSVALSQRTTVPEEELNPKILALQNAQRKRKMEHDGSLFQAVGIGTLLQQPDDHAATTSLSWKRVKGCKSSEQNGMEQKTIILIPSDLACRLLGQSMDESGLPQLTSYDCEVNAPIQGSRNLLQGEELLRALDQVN
Sequence of Cytochrome P450 3A7 (Homo sapiens) (P24462 whole entry, looked up): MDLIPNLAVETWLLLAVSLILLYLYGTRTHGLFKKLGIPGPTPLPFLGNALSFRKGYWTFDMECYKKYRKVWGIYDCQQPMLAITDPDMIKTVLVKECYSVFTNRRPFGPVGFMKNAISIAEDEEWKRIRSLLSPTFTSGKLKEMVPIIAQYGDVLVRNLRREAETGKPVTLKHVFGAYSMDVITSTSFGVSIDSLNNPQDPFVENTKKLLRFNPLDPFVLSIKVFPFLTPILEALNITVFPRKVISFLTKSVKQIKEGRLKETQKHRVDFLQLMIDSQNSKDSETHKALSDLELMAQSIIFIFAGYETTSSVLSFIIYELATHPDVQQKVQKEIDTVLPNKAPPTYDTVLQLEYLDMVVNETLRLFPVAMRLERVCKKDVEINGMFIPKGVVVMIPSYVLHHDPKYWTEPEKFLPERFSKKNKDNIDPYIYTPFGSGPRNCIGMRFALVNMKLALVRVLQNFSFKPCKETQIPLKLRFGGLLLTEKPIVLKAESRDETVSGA

One may read the AC50 as the midpoint of the concentration-response curve, whichever way the signal moves. For the compound `O=C(O)c1ccccc1-n1cc(C(=O)O)c(=O)c2cc(Nc3c(F)cc(F)cc3Cl)c(Cl)cc21`, the outcome (in [1]; in [2]; with CYP3A5 (gene 1577); in assay [4]; in assay [5]; in assay [6]) was inactive. The compound was classed as inactive in [7], in assay [8], in assay [9], in [10], in assay [11] and in assay [12]. Moreover, the compound was classed as inactive in [13], in assay [14], in assay [15] and in assay [16]. Besides, in assay [3], the AC50 was 3 µM (active).

In the case of `O=C(Nc1ccc(Cl)cc1)Nc1ccc(Cl)c(Cl)c1`, the AC50 in [1] is 12.6 µM (active); in assay [4], 16.7 µM (active); in assay [5], 24.2 µM (active); in assay [17] it was 26 µM (active); in [8], 22.8 µM (active); in [10] it was 29.1 µM (active). For the same compound, the AC50 is 72.1 µM (active) in [11]; 28.6 µM (active) in assay [12]; 24.4 µM (active) in assay [13]; 27.7 µM (active) in assay [15]; 23.3 µM (active) in assay [16]. In addition, the outcome (in assay [2]; with CYP3A5 (gene 1577); in assay [9]; in assay [14]) was inactive.

Consider `c1ccc2n[nH]nc2c1`, for which the outcome (in [1]; in assay [2]; with CYP3A5 (gene 1577); in assay [4]; in assay [7]; in assay [8]) was inactive. Besides, the compound was classed as inactive (in [9]; in assay [18]; in assay [10]; in assay [11]; in [12]; with HGF (gene 3082)). Further, the compound was classed as inactive in assay [13], in assay [14], in assay [15] and in [16].

The record behind these values is PubChem BioAssay (EPA / NIEHS).
